# Rows were chosen to be rich in hits. Some 27% of all compounds tested hit in one or more screens of this group.
# CYP2C9 act: human CYP2C9 activators, primary screen, biochemical, luminescence; recombinant CYP2C9, luciferin-H conversion; hits give high values; factor 1 = untreated enzyme, 0 = blocked; hit rate 1.4% among 96,000; activation factor at 5 µM; AID 1024, 2008;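 active = activation factor of 2 or more for CYP2C9 at a 5 µM dose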
# sEH act: soluble epoxide hydrolase activators, primary screen, biochemical, human sEH | purified human sEH enzymatic activity, activator screen | Bifunctional epoxide hydrolase 2 (Homo sapiens), P34913 | hit rate 0.04% among 91,000 | activation, % at 2 µM; in the data active = activation above about 37%
# sEH inh: soluble epoxide hydrolase inhibitors, primary screen, biochemical, human sEH; recombinant human sEH enzymatic activity assay; inhibition, % at 2 µM; hit rate 0.34% among 91,000; AID 707, 2007; in the data active = inhibition above about 80%
# CYP2C19 inh: blockers of cytochrome P450 2C19 activity – biochemical, luminescence, ADME assay, primary screen. CYP2C19 Supersomes, luciferin-H EGE luminescence, 30 min. P33261. hit rate 21% among 96,000. AID 778, 2007. inhibition, % at 5 µM;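 active = CYP2C19 inhibition above a set limit at 5 µM in the primary screen, cut at about 50% in these data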
# Target sequence (P33261 whole entry, looked up): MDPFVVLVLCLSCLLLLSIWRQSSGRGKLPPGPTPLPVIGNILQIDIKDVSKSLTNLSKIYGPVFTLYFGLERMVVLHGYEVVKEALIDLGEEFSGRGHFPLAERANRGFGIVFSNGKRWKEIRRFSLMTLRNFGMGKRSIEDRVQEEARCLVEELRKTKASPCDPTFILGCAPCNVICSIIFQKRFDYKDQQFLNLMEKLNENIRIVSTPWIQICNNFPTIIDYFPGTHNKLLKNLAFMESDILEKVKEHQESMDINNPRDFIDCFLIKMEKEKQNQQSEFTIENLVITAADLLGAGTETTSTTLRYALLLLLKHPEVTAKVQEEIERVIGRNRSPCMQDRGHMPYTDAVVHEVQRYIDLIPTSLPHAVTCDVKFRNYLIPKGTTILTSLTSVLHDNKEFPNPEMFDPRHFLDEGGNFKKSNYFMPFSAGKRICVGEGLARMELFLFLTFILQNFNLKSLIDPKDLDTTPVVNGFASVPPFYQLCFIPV
# CYP2C9 inhib: blockers of cytochrome P450 2C9 activity – biochemical, luminescence, ADME assay, primary screen | hit rate 20% among 96,000 | inhibition, % at 5 µM | CYP2C9 Supersomes, luciferin-H conversion | P11712;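 active = blocking of liver enzyme CYP2C9 beyond about 50% at 5 µM, limit read from the data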
# CYP2C19 act: human CYP2C19 activators, primary screen, biochemical, luminescence | Cytochrome P450 2C19 (Homo sapiens), P33261 | 96,000 tested, under 10 active | recombinant CYP2C19, luciferin-H EGE luminescence; hits give high values; 0 = fully inhibited enzyme, 1 = untreated enzyme | activation factor at 5 µM;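 active = activation factor of at least 2 at 5 µM in the primary screen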
# A number is an active result; – = inactive; · = no result given.
SMILES,CYP2C9 act,sEH act,sEH inh,CYP2C19 inh,CYP2C9 inhib,CYP2C19 act
Cc1nnc(SCc2nc3ccccc3[nH]2)s1,–,·,·,–,–,–
CCn1c(N2CCN(CC(=O)c3c(C)n(C)c4ccccc34)CC2)nc2c1c(=O)[nH]c(=O)n2C,–,–,–,–,–,–
CC1CCCCC1NC(=S)Nc1ccc(SC(F)F)cc1 (stereo not given),2.3,–,–,61,–,–
Cc1nonc1OCCNC(=O)C12CC3CC(CC(C3)C1)C2,–,–,–,–,–,–
Cc1csc(C(C#N)C(=O)c2ccc(S(=O)(=O)N3CCCC3)cc2)n1 (stereo not given),–,–,–,–,72.4,–
CCOC(=O)C1CCCN(C(=O)C(C)Oc2ccc(Cl)cc2Cl)C1 (stereo not given),–,–,–,–,51,–
CCN1CCN(c2nc(SC)nc3sc4c(c23)CC(C)(C)OC4)CC1,–,·,·,–,57,–
CC(C)COn1c(=S)[nH]c2ccccc2c1=O,–,–,–,58.9,–,–
CN(Cc1ccccc1)C(=O)CSc1nnc(-c2ccco2)n1-c1ccccc1,–,–,–,–,–,–
Cn1c(=O)c2c(ncn2CC(=O)NCc2cccnc2)n(C)c1=O,–,–,–,–,–,–
O=C(COc1ccccc1)Nc1cccc2c1CCCC2,2.1,–,–,–,–,–
CCN(CC)CCCNC(=O)c1cn(CCOC)c(=O)c2c1c1ccccc1n2C,–,–,–,–,–,–
Cc1cc(NC(=O)C2C3C(=O)N(Cc4ccc(Cl)cc4)C(C(=O)NC(C)(C)C)C34C=CC2(C)O4)no1 (stereo not given),–,–,–,–,–,–
COC(=O)c1ccccc1NC(=O)C1CC(=O)N(c2ccc(F)cc2)C1 (stereo not given),–,–,–,84,64,–
COc1ccc2cc(CN(CCCN3CCOCC3)Cc3nnnn3C3CCCC3)c(=O)[nH]c2c1,–,–,–,–,–,–
O=C(NC1(C(F)(F)F)NC(=O)N(Cc2cccnc2)C1=O)c1ccncc1 (stereo not given),–,–,–,–,60.3,–
CCC(=O)NC(=S)Nc1ccccc1OC,–,–,–,–,–,–
CO/N=C(/CS(=O)(=O)c1ccc(C)cc1)c1ccc(OC)cc1,–,–,–,99,–,–
O=Nc1c(O)n(Cc2ccc(Cl)cc2Cl)c2ccccc12,–,–,–,–,60,–
Cn1cccc1C(=O)NC(=O)CSc1nc2ccccc2s1,–,–,–,–,–,–
CCOCCCNC(=O)C(c1ccc(Cl)cc1)N1CCN(c2ccccc2)CC1 (stereo not given),–,–,–,51,–,–
COc1ccc(CCNC(=O)COC(=O)c2ccc(Br)o2)cc1,–,–,–,–,78,–
O=S(=O)(Nc1ccc(-c2nc3ccccc3o2)cc1)c1ccccc1,–,–,–,80,97,–
CC(=O)Cc1nsc(NC(=O)c2cn(-c3ccccc3)nc2-c2ccc(Br)cc2)n1,–,–,–,–,–,–
CC1=C(C(=O)OC(C)C)C(c2cccs2)n2ncnc2N1 (stereo not given),–,·,·,–,–,–
SMILES,CYP2C9 act,sEH act,sEH inh,CYP2C19 inh,CYP2C9 inhib,CYP2C19 act
CCOC(=O)c1[nH]c2ccc(OC)cc2c1NC(=O)CCN1CCCC(C)C1 (stereo not given),–,·,·,–,–,–
COCCCn1c(SCC(=O)NCc2ccco2)nc2sc3c(c2c1=O)CCC3,–,–,–,–,–,–
Nc1ncnc2c1ncn2CCOc1ccccc1,–,–,–,–,–,–
CN(C)/C=N/c1c(C(=O)NCc2ccccc2)nnn1Cc1ccccc1,–,–,–,–,–,–
CCCCCn1c(N2CCC(Cc3ccccc3)CC2)nc2c1c(=O)[nH]c(=O)n2C,·,–,–,·,·,·
C=CCn1c(SCC(=O)NCCC2=CCCCC2)nc2ccc(Cl)cc2c1=O,–,–,–,–,56,–
O=C(CSc1nc2ccc(Cl)cc2o1)NCc1ccc2c(c1)OCO2,–,–,–,–,61,–
c1ccc(OCCSc2nnc3sc4ccccc4n23)cc1,–,–,–,–,–,–
CC1Cc2ccccc2N1C(=O)CSC1=NCCS1 (stereo not given),–,–,–,–,–,–
c1ccc(-n2nnnc2SCCCSc2nc3ccccc3s2)cc1,–,–,–,–,–,–
Cc1ccc(NC(=O)CS(=O)CC(=O)Nc2ccc3c(c2)OCO3)cc1Cl (stereo not given),–,–,–,–,51,–
CC(C)n1c(CNC(=O)c2ccccc2)nc2ccccc21,–,·,·,86.0,–,–
Cc1ccc(C(=O)COc2nc(C)cc(C)c2C#N)cc1,–,–,–,–,–,–
CCc1ccccc1NC1=NCC(=O)N1C1CCCCC1,–,·,·,55.8,52.6,–
CCOC(=O)c1c(C2COc3ccccc3O2)csc1N (stereo not given),–,–,–,90.7,79.6,–
CCc1nnc(NS(=O)(=O)c2ccc(N3C(=O)C4CC=C(Cl)CC4C3=O)cc2)s1 (stereo not given),–,–,–,–,50,–
Sc1oc(-c2ccccc2)cc1C=Nc1ccccc1,–,–,–,–,–,–
CC1CCC(NC(=O)CC2Oc3ccccc3NC2=O)CC1 (stereo not given),2.3,–,–,–,–,–
CCC(=O)Nc1ccccc1C(=O)OCC(=O)c1ccccc1,–,–,–,73,91,–
O=C(CN1C(=O)CCS(=O)(=O)c2ccccc21)NCc1ccc2c(c1)OCO2,–,·,·,90,–,–
O=C(C1CC1)N1CCc2cc(Br)cc(S(=O)(=O)NCc3ccccn3)c21,–,·,·,–,–,–
CCOC(=O)c1ccc(N2C(=O)CC(N3CCC(Nc4ccc(F)cc4)CC3)C2=O)cc1 (stereo not given),–,–,–,–,–,–
COC(=O)c1c(NC(=O)c2c(-c3ccccc3Cl)noc2C)sc2c1CCC2,–,–,–,74,98,–
COc1ccc(Nc2nccc(OC)c2C#N)cc1,–,–,–,–,–,–
COc1ccc(CCN(Cc2cc3cc(C)cc(C)c3nc2Cl)C(=O)C2CC2)cc1,–,–,–,–,–,–
CCOC(=O)C1CCN(C(=O)Cc2c(F)cccc2Cl)CC1,–,–,–,–,–,–
CC1(C)CC(=O)c2cc(C(=O)N3CCN(CCO)CC3)c(=O)n(-c3ccc(Cl)cc3)c2C1,–,–,–,–,–,–
O=S(=O)(c1ccccc1Cl)N1CCCC1c1nc(-c2ccccc2Cl)no1 (stereo not given),–,–,–,58,–,–

# Screening results from PubChem.
